Source: PubChem (National Center for Advancing Translational Sciences (NCATS))
An excerpt weighted towards active compounds, which were near 0.92% of everything screened.
TDP1 inh = inhibitors of human tyrosyl-DNA phosphodiesterase TDP1; Q9NUW8; recombinant TDP1, AlphaScreen DNA substrate cleavage; Potency, µM (doses to about 130 µM), inactives show at the highest dose activity change, negative = inhibition, actives largely listed as inhibitors; 350,000 compounds, 0.28% hits; also: nearly all actives have a fitted effect of over 40% in size
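Steps: enzyme plus compound, 15 min RT; add biotin/phosphotyrosine-FITC oligonucleotide (15 nM final), react 5 min; add donor/acceptor beads (10 ug/ml final), 10 min; read AlphaScreen. Tdp1 at 1 nM final.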
RECQ1 helicase = inhibitors of human RECQ1 DNA helicase; 240,000 compounds, 0.54% hits; RECQ1 DNA unwinding, red fluorescence kinetic read; AID 2549; P46063; Potency, µM (titrated, usually from 57.3 µM), for inactives: at the top dose activity, negative = inhibition, actives largely listed as inhibitors;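 also: plate controls were vehicle for no effect and no enzyme for full effect; nearly all actives have a fitted effect of over 30% in size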
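50 nM RECQ1T1 preincubated 15 min with compound in Tris pH 8.0 buffer with MgCl2, DTT, Tween-20 and 2.5 ug/ml poly(dI-dC); started with 200 nM TAMRA/BHQ-2 forked duplex and 2 mM ATP. Unwinding read as fluorescence (525/598 nm), two reads 2 h apart.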
BLM inh = Bloom syndrome helicase (human) inhibition | P54132 | recombinant BLM DNA unwinding, fluorescence dequenching | Potency, µM (doses to about 56.1 µM), for the others: at the top dose activity change, negative = inhibition, most hits filed as inhibitors | 350,000 compounds, 0.2% hits | AID 2528;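 also: plate controls were vehicle for no effect and no enzyme for full effect; nearly all actives have a fitted effect of over 35% in size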
APE1 inh = inhibitors of human APE1 endonuclease; recombinant APE1, TAMRA/BHQ-2 abasic DNA cleavage fluorescence; Potency, µM (series often up to 65.8 µM), inactives show at the highest dose activity change, negative = inhibition, actives largely listed as inhibitors; 350,000 compounds, 0.35% hits;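 also: plate controls were vehicle for no effect and reference inhibitor for full effect; nearly all actives have a fitted effect of over 55% in size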
Target sequence (P27695 whole entry, looked up): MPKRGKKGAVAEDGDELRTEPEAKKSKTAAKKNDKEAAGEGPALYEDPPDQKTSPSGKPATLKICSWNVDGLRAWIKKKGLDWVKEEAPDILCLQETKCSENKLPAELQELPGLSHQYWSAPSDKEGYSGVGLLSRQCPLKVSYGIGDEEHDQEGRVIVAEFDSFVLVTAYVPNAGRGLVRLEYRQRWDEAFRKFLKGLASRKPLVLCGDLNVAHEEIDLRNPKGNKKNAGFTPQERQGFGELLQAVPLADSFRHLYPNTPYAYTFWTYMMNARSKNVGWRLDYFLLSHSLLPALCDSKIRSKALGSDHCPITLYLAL
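APE1 at 0.75 nM preincubated 15 min at room temperature with compound. Reaction then started with 50 nM double-stranded THF-abasic substrate labelled with TAMRA/BHQ-2, and 525/598 nm fluorescence read kinetically. Activity taken as third-minus-first read difference, normalized to DMSO and NSC13755 controls.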
FEN1 inhibitor = inhibitors of human flap endonuclease 1; P39748; Recombinant FEN1 flap cleavage, fluorescence, 15 min; Potency, µM (series often up to 114 µM), inactives show at the top dose activity change, negative = inhibition, most hits filed as inhibitors; 390,000 compounds, 0.35% hits; AID 588795; also: nearly all actives have a fitted effect of over 65% in size
Target sequence (P39748 whole entry, looked up): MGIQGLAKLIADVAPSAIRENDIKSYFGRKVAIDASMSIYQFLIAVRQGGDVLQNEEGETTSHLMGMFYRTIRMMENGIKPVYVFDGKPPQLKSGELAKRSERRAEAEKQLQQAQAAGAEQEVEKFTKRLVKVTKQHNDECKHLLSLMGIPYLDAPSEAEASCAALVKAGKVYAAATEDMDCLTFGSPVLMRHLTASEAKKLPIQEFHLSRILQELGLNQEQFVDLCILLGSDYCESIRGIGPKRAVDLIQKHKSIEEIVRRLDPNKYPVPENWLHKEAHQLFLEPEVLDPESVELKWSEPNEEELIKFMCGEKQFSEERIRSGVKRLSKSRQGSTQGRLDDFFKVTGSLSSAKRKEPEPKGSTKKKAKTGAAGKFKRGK
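Potency values derive from four-parameter Hill fits of normalized qHTS data. The reaction used 10 nM FEN1 preincubated 15 min at room temperature with compound, then 50 nM DNA substrate, read at 0 and 15 min.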
Active calls of the source: *; i = inactive; u = inconclusive; x = no result shown; ! = repeats disagree; [ ] = remark or other dose. Calls follow the shape of the dose curve; as a rule, active = well fitted curve in the direction sought with a large enough effect; inconclusive = small, poorly fitted or top-dose-only effect, or another doubt; inactive = no such curve, though single readings can be large; an effect the other way counts as inactive or inconclusive. Unless noted, % is scaled to controls: 0 for no effect and ±100 for the full control effect; potency is read from the fitted curve at half-maximal effect.

SMILES | TDP1 inh | RECQ1 helicase | BLM inh | APE1 inh | FEN1 inhibitor
CCc1ccc(S(=O)(=O)/N=C2\C=C(Nc3ccc(C(=O)O)cc3)C(=O)c3ccccc32)cc1 | 5.0%[0.0935 µM] | x | 25.1µM* | -15.2% | -31.2%
O=C(NN=C1CCCC1)c1ccccc1[N+](=O)[O-] | 39.8µM* | x | -1.1% | 3.9% | 16.4%
CCOC(=O)N/N=C1/C[C@@H](O)[C@@H](O)[C@@H]2[C@@H]3C(=O)N(C(C)(C)C)C(=O)[C@H]3CC[C@@H]12 | 7.9%[21 µM] | i[11.5 µM] | 3.2%[12.4 µM] | u | x
CC(=O)c1cc2c(cc1O)OC(C)(C)C=C2 | 22.4µM* | -6.0% | 0.2% | 16.1% | x
C/C=C\C1=C(CO)C(=O)C2O[C@]2(CC=C(C)C)C1=O (some centres not stated) | -4.8%[21 µM] | -6.9%[11.5 µM] | 0.1%[12.4 µM] | 19.0%[12.4 µM] | x
O=C(OCC(=O)N1CCCc2ccccc21)c1ccc(Br)o1 | 4.1% | -14.0% | -0.3% | -8.9% | -4.2%
Cc1ccc(-c2ccc(CCC(=O)O)n2C(C)C)cc1 | 3.9% | -8.4% | 4.1% | -1.9% | 3.2%
C[N+](C)(C)c1ccc(/C=C2\C=Cc3ccccc32)cc1 | x | x | x | x | 35.5µM*
COc1ccc2nc3cc(Cl)ccc3c(Nc3ccc(O)c(CN4CCN(C)CC4)c3)c2c1 | x | x | x | x | 22.4µM*
CCn1c(SCC(=O)Nc2ccc3c(c2)c2ccccc2n3CC)nnc1-c1ccco1 | 8.0% | -12.8% | 1.1% | -2.9% | 50.1µM*
Cc1ccc(NC(=O)/C(C#N)=C\c2ccc(-c3ccc(Cl)cc3)o2)c(C)c1 | 2.2%[12.3 µM] | x | -3.6% | x | -14.1%
CCOC(=O)C1Nc2ccc(C(=O)O)cc2C2C=CCC12 (configuration not stated) | x | x | 9.2% | -9.1% | 20µM*
Cc1cnc(CNc2cc(-c3ccoc3)ncn2)cn1 | -13.4% | -1.2% | -16.1% | -8.6% | x
C[n+]1ccc(C(c2c[nH]c3ccccc23)c2cc[n+](C)c3ccccc23)c2ccccc21 | x | x | x | x | 17.8µM*
COc1ccc(/C=N\NC(=O)c2ccc([N+](=O)[O-])c(C)c2)cc1COc1ccccc1C(N)=O | 6.7% | x | u | -31.8% | 79.4µM*
Nc1cc2nsnc2cc1Br | -6.0% | u | 3.98µM* | u | u
CC(C)CNc1nc(C#N)nc(Nc2ccccc2)n1 | 6.2% | -8.2% | -11.1% | 0.6% | x
COc1ccc(Nc2ccnc3ccccc23)cc1 | 6.1% | i | 0.5% | 0.8% | -22.1%
NS(=O)(=O)c1ccc(CCNC(=O)c2ccc(Cn3c(=O)[nH]c4ccccc4c3=O)cc2)cc1 | 0.0% | -2.1% | -1.9% | -4.9% | 16.8%
O=C1C(Cl)=C(NC(=O)c2ccccc2)C(=O)C(Cl)=C1NC(=O)c1ccccc1 | x | x | -7.9% | 18.6% | 79.4µM*
C[n+]1cc2c3c(ccc2c2ccc4cc5c(cc4c21)OCO5)OCO3 | 13.7% | 0.5% | -2.3% | 0.8% | 11.2µM*
COc1cc2c(NC3CCN(C)CC3)nc(N3CCCN(C)CC3)nc2cc1OCC1CCCNC1 (configuration not stated) | x | x | x | x | 20µM*
CCN(C(=O)COC(=O)c1ccc([N+](=O)[O-])o1)c1cccc2ccccc12 | 4.7% | x | x | -8.2% | 28.2µM*
Cc1ccccc1C(=O)Nc1ccccc1C(=O)N1CCC(C)CC1 | x | x | -2.0% | 44.9% | 89.1µM*
COc1cc2nc(N3CCCN(C)CC3)nc(NC3CCNCC3)c2cc1OC | x | x | x | x | 25.1µM*
SMILES | TDP1 inh | RECQ1 helicase | BLM inh | APE1 inh | FEN1 inhibitor
O=C1OC(c2cccs2)=N/C1=C/c1ccc(-c2cccc(C(=O)O)c2)o1 | u | u | 110.3% | 17.8µM* | 39.8µM*
O=C1C2C3C=CC(C3)C2C(=O)N1CNc1ccc(O)cc1 (configuration not stated) | -4.2% | u | 25.1µM* | u | x
O=C(N/N=C/c1ccc([N+](=O)[O-])o1)c1sc2ccccc2c1Cl | x | i | -9.3% | 0.7% | 39.8µM*
O=C(N/N=C/c1ccc(Sc2ccccn2)o1)c1cc2ccccc2cc1O | 7.9% | -22.5% | u | -2.7% | 50.1µM*
Cc1cccc(C)c1NC(=O)CN1C(=O)c2cccc3cccc1c23 | 1.9% | x | 0.7% | x | -3.8%
CC1(C)C2CCC(C2)C1(C)N=C1OC(CCl)CS1 (configuration not stated) | -3.8% | 0.9% | 4.47µM* | -2.6% | 11.9%
O=C(O)CNC(=O)CC1S/C(=N/N=C2/NC(=O)CS2)NC1=O (configuration not stated) | 39.8µM* | i | -1.6% | u | -1.8%
CC1CCN(C(=O)c2ccc(S(=O)(=O)NCc3ccco3)cc2)CC1 | 89.1µM* | x | 0.9% | -12.0%[12.4 µM] | 3.3%
COc1ccc(NC(=O)COC(=O)Cc2ccc(-c3ccccc3)cc2)c(OC)c1 | 3.2% | i | -5.5% | -4.2% | -14.7%
Cc1ccc(S(=O)(=O)/N=C2\C=C(Nc3cccc(C(=O)O)c3)C(=O)c3ccccc32)cc1 | 11.3% | x | 20µM* | -13.2% | u
Cc1cnc(CNc2ccnc(-c3cccc(NS(C)(=O)=O)c3)n2)cn1 | x | i | 6.8% | 13.0% | x
O=C1C=C(N2CCOCC2)c2ccccc2C1=O | x | x | 8.91µM* | 14.3% | -18.4%
COc1cc(C)cc(C(=O)O)c1C1=C(O)c2cccc(O)c2C(=O)C1=O | x | u | -10.7% | 35.5µM* | u
COc1ccc(-c2nc(C(=O)Nc3cccc(C(C)=O)c3)nn2-c2ccccc2Cl)cc1 | 0.0% | x | -13.4% | x | -11.1%
CCOC(=O)/C=C/C(=O)OCC(=O)Nc1ccc(Cl)cn1 | -1.0% | 2.2% | -6.9% | 25.2% | -14.3%
O=C(O)C(c1ccccc1)N1C(=O)/C(=C\c2ccc(-c3ccccc3Cl)o2)SC1=S (configuration not stated) | x | x | u | u | 50.1µM*
N=C1C(c2nc3ccccc3c(=O)[nH]2)=C(O)CN1CCc1ccccc1 | 70.8µM* | -5.4% | -9.7% | -1.3% | 17.4%
Cc1ccc(C)c(S(=O)(=O)Nc2ccc3oc(C)c(C(=O)O)c3c2)c1 | x | x | -4.7% | 13.4µM* | u
Cc1ccc(NC(=O)c2ccc3nc[nH]c3c2)cc1C | -5.3% | -15.5% | 5.4% | -0.3% | 7.4%
CNC1=C(Br)C(=O)c2ccncc2C1=O | 0.9% | -0.4% | 14.1µM* | u | x
Cc1ccc(-n2cccc2/C=C2/C(=N)N3C(=NC2=O)SN=C3S(C)(=O)=O)cc1 | 1.2% | 25.1µM* | -27.1% | u | u
C=CC1=C(C)C2=Cc3c(C=C)c(C)c4[n]3[Sn+2][n]3c(c(C)c(CCC(=O)O)c3=CC3=NC(=C4)C(C)=C3CCC(=O)O)=CC1=N2 | u | 39.8µM* | -22.3% | 8.91µM* | x
O=C(NCc1ccccc1)c1c2c(nc3ccccc13)C(=O)N(C1CCCCC1)C2 | 3.2% | x | 0.2% | x | 7.6%
Cn1c(=O)n(Cc2ccco2)c(=N)c2c3c(sc21)CCC3 | -2.0% | -8.8% | -4.4% | 3.1% | 0.8%
O=C1CN(C(=O)c2cccc(Br)c2)C(c2ccccc2)c2cc(Cl)ccc2N1 (configuration not stated) | 4.7% | x | -8.4% | x | -8.3%
